Values joined by “and” are separate entries in the source; they are usually repeats but may differ in a detail not shown here. Equal entries are not always repeated. Inconclusive results are not listed. A number with no mark means an inactive call. Active and inactive are the calls of the source. The call rests on the fitted dose curve; in most records, active means well fitted curve in the direction sought with a large enough effect; inconclusive means small, poorly fitted or top-dose-only effect, or another doubt; inactive means no such curve, though single readings can be large; an effect the other way counts as inactive or inconclusive.

The nature of assay [1]: Viability qHTS for spleen associated tyrosine kinase inhibitor (SYKi) drug resistant MV4-11 cells (AID 1963824). Further: nearly all actives have a fitted effect of over 35% in size. In short, it runs like this: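 SYK inhibitor-resistant MV4-11 AML cells, 500 per well, added to predispensed compounds and incubated 72 hr at 37 C, 5% CO2. Viability measured by CellTiter-Glo luminescence after 10 min at room temperature.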
A short description of assay [2]: Quantitative highthroughput screen to assess conditional lethalithy of NOMO1 cells grown in RPMI1640 with untreated serum (RPMI+s) (AID 1963876). Further: nearly all actives have a fitted effect of over 35% in size.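 On Viability: 100% = DMSO wells and 0% = empty wells without cells.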 The procedure, abridged: (§1)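 Each medium arm—HPLM with 10% dialyzed FBS, or RPMI1640 with 5 mM glucose and 10% untreated or dialyzed FBS—was screened against an 11-point, 3-fold compound titration for 48 h at 37 °C, with CellTiter-Glo luminescence as endpoint.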

The nature of assay [3]: Quantitative highthroughput screen to assess conditional lethalithy of NOMO1 cells grown in RPMI1640 with dialyzed fetal bovine serum (RPMI+ds) (AID 1963877). Further: nearly all actives have a fitted effect of over 30% in size.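 On Viability: series mostly up to about 46 µM; 100% = DMSO control wells and 0% = empty wells.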 In short, it runs like this: as §1
Assay [4] can be described thus: Quantitative highthroughput screen to assess conditional lethalithy of P12 Ichikawa cells grown in Human Plasma-Like Medium with dialyzed fetal bovine serum (HPLM+ds) (AID 1963879). Further: nearly all actives have a fitted effect of over 35% in size. On Viability: series mostly up to about 46 µM. The following applies: Potency: viability. The procedure, abridged:
as §1

Assay [5] in a line: Quantitative highthroughput screen to assess conditional lethalithy of P12 Ichikawa cells grown in RPMI1640 with dialyzed fetal bovine serum (RPMI+ds) (AID 1963880). Further: nearly all actives have a fitted effect of over 35% in size.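 On Viability: 100% = DMSO wells and 0% = empty wells on each plate.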 The following applies: Potency: P12-Ichikawa viability. The procedure, abridged: as §1
Assay [6] can be described thus: Quantitative highthroughput screen to assess conditional lethalithy of SEM cells grown in Human Plasma-Like Medium with dialyzed fetal bovine serum (HPLM+ds) (AID 1963882). Further: nearly all actives have a fitted effect of over 35% in size. On Viability: series mostly up to about 46 µM. The procedure, abridged:
as §1

A short description of assay [7]: Quantitative highthroughput screen to assess conditional lethalithy of SEM cells grown in RPMI1640 with unreated serum (RPMI+s) (AID 1963883). Further: nearly all actives have a fitted effect of over 35% in size.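 On Viability: 100% = DMSO wells and 0% = empty wells without cells.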 In short, it runs like this:
as §1

A short description of assay [8]: Quantitative highthroughput screen to assess conditional lethalithy of SEM cells grown in RPMI1640 with dialyzed fetal bovine serum (RPMI+ds) (AID 1963884). Further: nearly all actives have a fitted effect of over 35% in size.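 On Viability: series mostly up to about 46 µM; 100% = DMSO control wells and 0% = empty wells without cells.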 In short, it runs like this:
as §1

The nature of assay [9]: Cellular viability qHTS for adrenocortical cancer (ACC) cell line SW-13 (AID 1963989). Further: nearly all actives have a fitted effect of over 65% in size.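 On activity (max response): cells grown in serum-free medium with ITS supplement; on the % scale 0 is the no-effect control and ±100 the full control effect.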 As to conditions: SW-13 ACC cells viability, CellTiter-Glo, 48 h; activity (max response): stronger effect = lower value. The procedure, abridged: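 48 h treatment, SW-13 in ITS/DMEM serum-free; doses up to 46 uM; readout CellTiter-Glo luminescence; curve fit four-parameter logistic.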
Assay [10] in a line: Quantitative highthroughput screen to assess conditional lethalithy of P12 Ichikawa cells grown in RPMI1640 with untreated serum (RPMI+s) (AID 1963881). Further: nearly all actives have a fitted effect of over 35% in size.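 On Viability: series mostly up to about 46 µM; 100% = DMSO wells and 0% = empty wells without cells.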 The following applies: Potency: viability. The procedure, abridged: as §1
The nature of assay [11]: Cellular viability qHTS for adrenocortical cancer (ACC) cell line NCI-H295R (AID 1963990). Further: nearly all actives have a fitted effect of over 60% in size. The procedure, abridged:
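Compound titrations (up to 46 uM final) are applied to NCI-H295R cultures for 48 h at 37C. Viable cell number is estimated by CellTiter-Glo signal, normalised to DMSO and doxorubicin controls.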

Assay [12] in a line: Quantitative highthroughput screen to assess conditional lethalithy of NOMO1 cells grown in Human Plasma-Like Medium with dialyzed fetal bovine serum (HPLM+ds) (AID 1963878). Further: nearly all actives have a fitted effect of over 35% in size.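 On Viability: 100% = DMSO wells and 0% = empty wells on each plate.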 In short, it runs like this:
as §1
Potency means the concentration at half of the fitted maximal effect.

Regarding `c1cc(-c2sc(-c3ccncc3)c(-c3ccncc3)c2-c2ccncc2)ccn1`, the Potency in [1] was 18.6 µM (active); in assay [6], 2.96 µM (active); in assay [7], 2.35 µM (active); in [8], 2.64 µM (active). Further, the Potency result in assay [2], in assay [3], in assay [4] and in [5] was “inactive” throughout. Also, in assay [9], the activity (max response) is 2.5%.
For the compound `Cc1oc(=O)oc1CN1CCN(c2cc3c(cc2F)c(=O)c(C(=O)O)c2n3C(C)S2)CC1` (centres undefined), the Potency in assay [1] is 18.6 µM (active). Besides, the Potency result in assay [2], in [3], in assay [4], in assay [5], in assay [10] and in assay [11] was “inactive” each time. In addition, the activity (max response) in assay [9] is 4.83% and 4.68%.
As to `C[C@@H]1CC[C@@]2(OC1)OC1CC3C4CC=C5CC(O)CCC5(C)C4CCC3(C)C1[C@@H]2C` (some centres undefined), the Potency entry in [1] and in assay [11] was “inactive” each time. Also, the Potency in [2] is 14.8 µM (active); in assay [12], 13.2 µM (active); in assay [5], 18.7 µM (active). Besides, the activity (max response) in assay [9] was -3.87%.
`CCc1nc(-c2cccc(C)c2)c(-c2ccnc(NC(=O)c3ccccc3)c2)s1`: the Potency was 20.6 µM (active) in assay [1], 25.1 µM (active) in [9] and 28.2 µM (active) in assay [11]. The Potency result in assay [2], in assay [3] and in [6] was “inactive” in each case.
`CC(c1cc2ccccc2s1)N(O)C(N)=O` (centres undefined): the Potency entry in assay [1], in assay [2], in assay [3], in [4], in assay [5] and in assay [10] was “inactive” throughout. Besides, the Potency result in assay [8] and in [11] was “inactive” each time. Besides, the activity (max response) in [9] is -61.3%.
As for `O=S(=O)(c1cccc2cnccc12)N1CCCNCC1`, the Potency result in assay [1], in assay [2], in [3], in assay [10], in [6] and in assay [8] was “inactive” each time. Further, in assay [11], the Potency entry is “inactive”. Further, the activity (max response) in assay [9] was 2.02% and -0.384%.
As to `O=C(C1CC1)N1CC[C@@H](Cn2c(-c3ccc(-c4ccc5occc5c4)cc3)nc3cnccc32)C1`, the Potency in [1] was 14.8 µM (active). Moreover, the Potency entry in assay [2], in assay [3], in assay [4], in [5], in [7] and in assay [8] was “inactive” each time.
For the compound `CN(C)C(=O)c1ccc(S(=O)(=O)c2ccc(NC(=O)[C@@](C)(O)C(F)(F)F)c(Cl)c2)cc1`, the Potency in assay [1] was 9.2 µM (active) and 3.72 µM (active); in assay [2], 11.8 µM (active); in assay [12] it was 10.5 µM (active); in assay [10], 14.8 µM (active); in assay [7], 11.8 µM (active). Besides, the Potency result in assay [11] is “inactive”.
With `COc1c(Cl)cc2c([nH]c3cnccc32)c1NC(=O)c1cccnc1C`, the Potency in assay [1] was 18.6 µM (active) and 20.6 µM (active). Besides, the Potency entry in [2], in [12], in [4], in assay [5], in assay [6] and in [8] was “inactive” in each case. Also, in [11], the Potency entry is “inactive”. Moreover, the activity (max response) in [9] was -4.78%.
Turning to `CCNC(=O)c1noc(-c2cc(C(C)C)c(O)cc2O)c1-c1ccc(CN2CCOCC2)cc1`, the Potency in [1] was 0.0073 µM (active); in assay [2], 0.0833 µM (active); in assay [3] it was 0.0833 µM (active); in assay [7] it was 0.0418 µM (active); in assay [9], 0.0708 µM (active).
For `CN1C(=O)c2sccc2N(C)c2nc(Nc3ccc(S(N)(=O)=O)cc3)ncc21`, the Potency in assay [1] was 0.468 µM (active); in [2], 10.5 µM (active); in assay [12], 9.33 µM (active); in assay [4], 2.63 µM (active); in assay [5], 2.34 µM (active); in assay [10] it was 2.63 µM (active). Besides, the Potency was 2.63 µM (active) in assay [6], 2.34 µM (active) in assay [7], 2.34 µM (active) in [8] and 20 µM (active) in [9].
With `COc1ccc(C2=N[C@H](c3ccc(Cl)cc3)[C@H](c3ccc(Cl)cc3)N2C(=O)N2CCNC(=O)C2)c(OC(C)C)c1`, the Potency is 16.6 µM (active) in assay [1]; 23.5 µM (active) in assay [2]; 10.5 µM (active) in assay [12]; 10.5 µM (active) in [4]; 0.235 µM (active) in assay [6]; 0.418 µM (active) in [7]. Also, the Potency is 0.187 µM (active) in [8] and 31.6 µM (active) in [9].
As to `CCCCn1c(=O)n(Cc2ccccc2F)c(=O)c2[nH]c(Cc3ccc(NC(C)=O)cc3)nc21`, the Potency in [1] was 18.6 µM (active). Moreover, the Potency result in assay [2], in assay [4], in assay [5], in assay [10], in [6] and in assay [7] was “inactive” throughout. The Potency result in assay [8] was “inactive”. Also, the activity (max response) in [9] was -3.74%.
For `CN1CCC(CNc2ccc3ncc(-c4cccc(OC(F)(F)F)c4)n3n2)CC1`, the Potency in [1] was 41.1 nM (active) and 132 nM (active); in [2], 23.5 µM (active); in assay [3], 23.5 µM (active); in [6], 5.9 µM (active); in assay [7], 4.69 µM (active); in assay [8] it was 1.32 µM (active). In addition, the Potency was 15.8 µM (active) in assay [9] and 8.91 µM (active) in [11].
In the case of `CC(C)c1cnn2c(NCc3ccccc3)cc(NCCCCCCN)nc12`, the results for the Potency in assay [1] and in assay [11] were 14.8 µM (active) and 25.1 µM (active), respectively. Besides, the Potency entry in assay [2], in assay [3], in [5], in assay [10], in [6] and in assay [7] was “inactive” in each case. The Potency result in assay [8] was “inactive”.
Regarding `Nc1[nH]nc2nnc(-c3c(-c4ccccc4)nn4ccccc34)cc12`, the Potency in [1] is 16.4 µM (active); in [2] it was 1.48 µM (active); in assay [3] it was 2.64 µM (active); in assay [4] it was 8.33 µM (active); in [5], 13.2 µM (active); in assay [10], 7.43 µM (active). Moreover, the Potency in assay [6] and in assay [7] was 23.5 µM (active) each time. Besides, in [9], the activity (max response) was -4.73%. Besides, the Potency entry in [11] is “inactive”.
For `NC(=O)Cc1cccc(C(=O)c2ccccc2)c1N`, the Potency entry in [1], in assay [2], in assay [3], in assay [4], in assay [5] and in assay [10] was “inactive” in each case. For the same compound, the activity (max response) in [9] was 0.0063%.
`CCOc1cc(C(C)(C)C)ccc1C1=N[C@@](C)(c2ccc(Cl)cc2)[C@@](C)(c2ccc(Cl)cc2)N1C(=O)N1CCN(CC(=O)N2CCOCC2)CC1`: the Potency is 11.5 µM (active) in assay [1], 6.6 µM (active) in assay [7], 5.88 µM (active) in assay [8] and 14.1 µM (active) in assay [11]. In addition, the Potency entry in assay [2], in [3], in [4], in assay [5], in assay [10] and in assay [6] was “inactive” each time.

Values taken from PubChem BioAssay (NCATS).
